# Screens (PubChem BioAssay)
# CSC inhib – cancer stem cell viability inhibitors, primary screen, luminescence; actives 1.1% (n = 300,000); AID 2717, 2010; cancer stem cell-like cells viability; inhibition, % at 7.5 µM; in the data active = inhibition above about 75%; inconclusive = no clear call, values can overlap the other calls; tested in HMLE shEcad cells
# Shn3 inh set2 – reduction of Shn3 3'UTR firefly luciferase signal, primary screen, Schnurri-3 inhibitor project, cell-based, Clone20 osteoblasts, set 2 | Clone20 osteoblast Shn3 3'UTR firefly luciferase, 24 h | inhibition, % at 12.5 µM | actives 0.52% (n = 360,000) | AID 588674, 2011;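 active = mean inhibition of at least 75% with every replicate also reaching 75%; inconclusive = mean inhibition at least 75% but some replicate below; inactive = mean inhibition below 75%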;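 also: 0% = median of neutral control wells and 100% = pilot-screen positive control compound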
# Mdm2-MdmX inh – inhibitors of human Mdm2-MdmX association, primary screen, cell-based, luminescence, split luciferase, SaOS-2, uHTS; inhibition, % at 8 µM; actives 3% (n = 330,000); Protein Mdm4 (Homo sapiens) + E3 ubiquitin-protein ligase Mdm2 (Homo sapiens), …; SaOS-2 split-luciferase Mdm2/MdmX complementation;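 active = inhibition of at least 50% at 8 µM in the primary screen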
# PAX8 reporter – inhibitors of PAX8-driven TPO luciferase reporter, primary screen, RMG-I cells, single concentration | SteadyGlo, 24 h | inhibition, % at 12.6 µM | actives 1.2% (n = 360,000) | AID 652154, 2013;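 active = mean replicate inhibition at least 60% with every replicate also reaching 60%; inconclusive = only one of the two criteria is met; inactive = mean below 60% and not all replicates reaching 60%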;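 also: luciferase light reporting Pax8 driven TPO promoter activity; plate controls were median of neutral control wells for no effect and mitoxantrone controls for full effect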
# Beta cell apopt – inhibitors of cytokine-induced beta cell apoptosis, primary screen, luminescence. INS-1E cytokine-induced death, ATP luminescence, 48 h; percent of positive-control rescue, neutral wells zero. AID 435005, 2010. protection from apoptosis, % (test concentration not listed). actives 0.8% (n = 300,000);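 active = Every replicate reaches about 75%, or at least half do and their mean reaches it too, limit read from the data; inconclusive = At least half of replicates reach the limit but their mean does not; inactive = Under half of replicates reach the limit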;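 also: 0% = cytokine-treated negative control wells and 100% = positive control rescue; higher means more ATP so stronger rescue from cytokine killing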
# Gli-Sufu block – Gli-Sufu pathway antagonists, primary screen, luciferase luminescence, Sufu-KO-LIGHT cells, uHTS; inhibition, % at 5 µM; actives 0.74% (n = 340,000); Sufu-KO-LIGHT fibroblasts, Gli luciferase reporter luminescence;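 active = inhibition above about 55%, limit read from the data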;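 also: 0% = DMSO-treated cells and 100% = wells with medium but no cells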
# Mdm2 MdmX conf – Mdm2-MdmX complex disruptors, retested hits, confirmation, luminescence, single concentration. shares compounds with Mdm2-MdmX inh. Mdm2-MdmX binding, luminescent assay. inhibition, % at 8 µM. actives 55% (n = 10,000); in the data active = inhibition above about 40%
# Full FLuc ctr – full-length luciferase signal inhibition, confirmation, counter-screen for Mdm2/MdmX interaction inhibitor project, cell-based, single concentration, SaOS-2; shares compounds with Mdm2-MdmX inh; SaOS-2 full-length luciferase counterscreen, luminescence; inhibition, % at 8 µM; actives 77% (n = 6,200); AID 504607, 2011;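 active = mean inhibition at 8 µM reaching about 37%, which flags the compound as non-specific, limit read from the data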;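 also: p53-null SaOS-2 cells with luciferase driven by a doxycycline-inducible promoter; compound on cells about two nights before reading with doxycycline added after day one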
# * hit, by the source's call; ? = inconclusive; . = not tested or not shown. The list is not random: actives were taken first. Their share in the collection is about 4%.
SMILES,CSC inhib,Shn3 inh set2,Mdm2-MdmX inh,PAX8 reporter,Beta cell apopt,Gli-Sufu block,Mdm2 MdmX conf,Full FLuc ctr
COc1ccc(/C=N/NC(=O)CCn2c3ccccc3c3ccccc32)cc1O,57,1,53*,.,32,15,58*,60*
Cc1cc(C(=O)N/N=C/c2cc(Br)ccc2OC(=O)c2ccccc2Cl)n[nH]1,.,90*,57*,13,.,-1,46*,53*
Cc1ccc2c(c1)c1c(n2CC(O)CNC2CCCC2)CCCC1 (stereo unspecified),8,-20,57*,0,-20,9,40,77*
O=C(Nc1ccc(Cl)cc1)Nc1nc(-c2sccc2Br)cs1,-2,25,88*,.,52,2,77*,39*
CN1c2ccc(Br)cc2[C@H]2[C@H](CCN2S(=O)(=O)c2cccc(F)c2)[C@@H]1CO,.,.,.,3,.,.,.,.
CCCCCC(=O)Nc1cccc(C2=NOC3(C2)C[C@@H](C(N)=O)N(C(=O)CC(c2ccccc2)c2ccccc2)C3)c1 (stereo partly specified),18,7,53*,55,-2,10,48*,65*
O=C1c2ccccc2-c2onc3ccc(NCc4ccco4)c1c23,51,7,58*,.,44,19,25,.
CCn1c(=O)c2cc(C(=O)Nc3ccccc3OC)sc2c2ccccc21,24,-7,61*,5,5,11,36,73*
Cc1ccc2nc(/C(C#N)=C\c3ccc(Oc4ccc(C(F)(F)F)cc4[N+](=O)[O-])cc3)[nH]c2c1,-17,27,61*,1,4,10,44*,75*
COc1ccc(NC(=O)c2cc(-c3ccccc3)nc3c2c(C)nn3-c2ccccc2)c(OC)c1,-9,-8,54*,10,15,11,9,.
CN(C)CC#Cc1ccc([C@H]2[C@@H](CO)N3CCCCN(C(=O)Nc4ccc(F)cc4)C[C@@H]23)cc1,.,.,.,-36,.,.,.,.
CCN1CCN(C(=O)c2ccc(-c3nc4ccccc4s3)s2)CC1,43,-109,-138,-138,4,-43,.,.
C/C=C/c1cnc2c(c1)C(=O)N([C@H](C)CO)C[C@@H](C)[C@@H](CN(C)Cc1ccc(F)cc1)O2,.,.,.,3,.,.,.,.
c1nc(NCc2ccc3c(c2)OCO3)c2cc(-c3ccoc3)ccc2n1,-5,-3,81*,-29,-10,-30,75*,51*
CN1CCN(CCC(=O)N2c3ccccc3Sc3ccc(Cl)cc32)CC1,1,6,30,.,-3,5,.,.
C[C@H](CO)N1C[C@H](C)[C@@H](CN(C)S(=O)(=O)c2ccc(F)cc2)Oc2ccc(N(C)C)cc2CC1=O,.,.,.,0,.,.,.,.
Cn1cncc1C#Cc1c(-c2ccc(S(C)(=O)=O)cc2)sc2ccccc12,.,73,65*,21,.,2,28,.
COc1ccc2c3c(n(C)c2c1)[C@@H](CO)N(C(=O)CC1CC1)CC31CCN(C(=O)C2CCCC2)CC1,.,.,.,8,.,.,.,.
CCCCN(CC)CCCNC(=O)c1cn(CC)c2ccc(S(=O)(=O)N3CCc4ccccc4C3)cc2c1=O,-2,10,57*,18,2,41,22,.
COc1ccc(C(=O)NC(=S)NNC(=O)c2ccc3ccccc3n2)cc1,1,90*,56*,5,-18,3,33,52*
COCC#Cc1ccc([C@H]2[C@@H](CO)N3CCCCN(C(=O)CN(C)C)C[C@H]23)cc1,.,.,.,-7,.,.,.,.
COc1ccc(-c2cc(C(F)(F)F)nc(S(C)(=O)=O)n2)cc1,96*,95*,101*,.,-31,-8,80*,53*
